HP1b chromo inh = inhibitors of HP1-beta chromodomain binding to methylated histone tails | AlphaScreen HP1-beta / biotin-H3K9me3 peptide binding | AID 540317 | Potency, µM (titrated, usually from 114 µM), for inactives: at the highest dose activity change, negative = inhibition, actives largely listed as inhibitors | 390,000 compounds, 0.56% hits | P83916; also: nearly all actives have a fitted effect of over 70% in size
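HP1-beta protein (50 nM final) preincubated 30 min at room temperature with biotinylated H3(1-18)K9me3 peptide (50 nM) in PBS pH 7.4, 0.01% Tween-20, then compound added for 30 min. AlphaScreen streptavidin donor/nickel chelate acceptor beads (10 ug/mL final), 30 min dark, luminescence read.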
BAZ2B block = blocks human BAZ2B; Potency, µM (highest dose often 114 µM), inactives show top-dose activity change, negative = inhibition, most hits filed as inhibitors; 360,000 compounds, 4.4% hits; Q9UIF8; AlphaScreen BAZ2B-H3K14Ac peptide displacement; also: % is scaled to controls: 0 for no effect and ±100 for the full control effect; nearly all actives have a fitted effect of over 60% in size
Target sequence (Q9UIF8 whole entry, looked up): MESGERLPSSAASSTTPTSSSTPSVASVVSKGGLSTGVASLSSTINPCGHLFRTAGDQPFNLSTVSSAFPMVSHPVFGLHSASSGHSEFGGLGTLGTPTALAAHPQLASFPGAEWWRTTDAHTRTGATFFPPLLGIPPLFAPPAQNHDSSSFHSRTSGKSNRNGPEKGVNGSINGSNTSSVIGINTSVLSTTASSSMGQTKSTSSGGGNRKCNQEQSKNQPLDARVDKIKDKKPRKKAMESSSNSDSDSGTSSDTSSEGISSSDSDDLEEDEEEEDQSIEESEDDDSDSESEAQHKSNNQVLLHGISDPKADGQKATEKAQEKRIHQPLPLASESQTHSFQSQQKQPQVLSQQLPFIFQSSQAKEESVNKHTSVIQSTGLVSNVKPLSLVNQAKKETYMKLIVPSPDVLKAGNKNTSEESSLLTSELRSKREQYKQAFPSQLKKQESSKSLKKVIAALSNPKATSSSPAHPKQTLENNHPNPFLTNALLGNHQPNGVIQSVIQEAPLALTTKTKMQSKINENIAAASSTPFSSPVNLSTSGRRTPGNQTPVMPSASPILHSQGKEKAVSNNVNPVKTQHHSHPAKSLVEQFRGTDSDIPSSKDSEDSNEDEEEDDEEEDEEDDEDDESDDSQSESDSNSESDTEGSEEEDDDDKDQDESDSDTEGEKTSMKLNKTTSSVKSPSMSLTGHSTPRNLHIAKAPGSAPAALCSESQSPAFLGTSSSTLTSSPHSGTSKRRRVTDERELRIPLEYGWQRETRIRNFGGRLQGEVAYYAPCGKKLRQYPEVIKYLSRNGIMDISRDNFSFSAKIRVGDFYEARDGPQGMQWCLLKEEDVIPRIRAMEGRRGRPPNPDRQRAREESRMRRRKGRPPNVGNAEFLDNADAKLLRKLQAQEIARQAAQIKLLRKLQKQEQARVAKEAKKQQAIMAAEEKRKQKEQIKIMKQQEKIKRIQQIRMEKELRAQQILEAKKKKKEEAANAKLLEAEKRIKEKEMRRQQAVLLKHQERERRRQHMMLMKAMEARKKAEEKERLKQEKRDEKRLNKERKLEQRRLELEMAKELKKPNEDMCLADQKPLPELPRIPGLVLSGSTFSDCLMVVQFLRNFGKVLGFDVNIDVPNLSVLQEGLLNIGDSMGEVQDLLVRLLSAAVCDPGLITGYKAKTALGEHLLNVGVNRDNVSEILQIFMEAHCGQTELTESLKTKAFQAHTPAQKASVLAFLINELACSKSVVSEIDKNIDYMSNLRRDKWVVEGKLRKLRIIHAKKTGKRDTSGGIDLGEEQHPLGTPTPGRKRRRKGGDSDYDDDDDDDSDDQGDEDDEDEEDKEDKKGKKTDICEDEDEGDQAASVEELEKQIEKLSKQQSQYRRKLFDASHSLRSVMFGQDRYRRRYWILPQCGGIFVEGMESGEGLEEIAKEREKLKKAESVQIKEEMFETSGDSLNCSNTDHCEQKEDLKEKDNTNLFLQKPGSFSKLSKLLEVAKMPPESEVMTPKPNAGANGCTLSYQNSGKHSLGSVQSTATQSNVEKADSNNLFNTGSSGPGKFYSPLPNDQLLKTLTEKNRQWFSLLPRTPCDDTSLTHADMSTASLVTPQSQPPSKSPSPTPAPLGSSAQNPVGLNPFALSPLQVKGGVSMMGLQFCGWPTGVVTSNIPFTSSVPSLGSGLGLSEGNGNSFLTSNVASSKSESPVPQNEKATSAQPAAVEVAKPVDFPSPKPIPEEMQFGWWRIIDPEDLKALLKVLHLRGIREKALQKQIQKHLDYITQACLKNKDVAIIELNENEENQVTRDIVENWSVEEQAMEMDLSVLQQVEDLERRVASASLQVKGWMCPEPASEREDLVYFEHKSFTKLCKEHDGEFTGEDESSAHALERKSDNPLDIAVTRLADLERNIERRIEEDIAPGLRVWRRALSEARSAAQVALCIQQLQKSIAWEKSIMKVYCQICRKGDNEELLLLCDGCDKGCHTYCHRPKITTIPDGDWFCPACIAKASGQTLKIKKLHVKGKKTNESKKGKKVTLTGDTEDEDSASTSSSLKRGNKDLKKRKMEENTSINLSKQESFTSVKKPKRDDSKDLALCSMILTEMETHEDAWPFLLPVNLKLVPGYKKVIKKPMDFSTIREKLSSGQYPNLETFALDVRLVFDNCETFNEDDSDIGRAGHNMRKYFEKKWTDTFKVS
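AlphaScreen displacement: compounds (up to 110uM) incubated 30 min at room temperature with a preformed 50 nM BAZ2B/50 nM biotinylated H3K14Ac peptide complex in PBS pH 7.4 with Tween-20. Donor and acceptor beads at 10 ug/mL final added, 20 min light-protected before reading.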
GLS inh = inhibitors of human glutaminase (GLS). O94925. GLS enzymatic activity, qHTS titration. Potency, µM (doses to about 45.5 µM), for the others: top-dose activity change, negative = inhibition, most hits filed as inhibitors. 410,000 compounds, 0.21% hits. AID 624170; also: % is scaled to controls: 0 for no effect and ±100 for the full control effect
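hKGA in 45 mM KH2PO4 pH 8.2, 0.02% Tween-20 with pin-transferred compounds; 1 mM L-glutamine (stock) plus glutamate oxidase/HRP/Amplex Red coupling added. Fluorescence read initially and after 30 min at RT.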
JMJD2A Tudor = blocks the human JMJD2A Tudor domain. O75164. AlphaScreen JMJD2A-Tudor / H3K4me3 peptide binding. Potency, µM (titrated, usually from 114 µM), without a hit: at the highest dose activity change, negative = inhibition, most hits filed as inhibitors. 390,000 compounds, 4.4% hits; also: % is scaled to controls: 0 for no effect and ±100 for the full control effect; nearly all actives have a fitted effect of over 50% in size
G9a block = inhibitors of human histone lysine methyltransferase G9a; Q96KQ7; G9a H3K9 monomethylation, AlphaScreen, 2 h; Potency, µM (highest dose often 102 µM), without a hit: at the highest dose activity, negative = inhibition, actives largely listed as inhibitors; 350,000 compounds, 8.8% hits; AID 504332; also: % is scaled to controls: 0 for no effect and ±100 for the full control effect; nearly all actives have a fitted effect of over 75% in size
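AlphaScreen read-out: biotin-H3K9 peptide (500 nM) methylation by 20 nM enzyme with 20 uM SAM, 2 h at room temperature after 15 min compound preincubation; anti-monomethyl H3K9 antibody plus donor/acceptor beads, 10 min dark.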
Active calls of the source: *; ? = inconclusive; nt = no result given; [ ] = remark or other dose. The list is not random: actives were taken first. Their share in the collection is about 10%. Calls follow the shape of the dose curve; as a rule, active = well fitted curve in the direction sought with a large enough effect; inconclusive = small, poorly fitted or top-dose-only effect, or another doubt; inactive = no such curve, though single readings can be large; an effect the other way counts as inactive or inconclusive. Potency is read from the fitted curve at half-maximal effect.

SMILES	HP1b chromo inh	BAZ2B block	GLS inh	JMJD2A Tudor	G9a block
O=C(CSc1ccccc1C(=O)NCc1ccccc1)NC1CCCCCCC1	10%	-5%	3%	89µM*	10µM*
O=C(CS(=O)(=O)Cc1ccccc1)Nc1nc2c(s1)CCCC2	33%	-29%	0%	-13%[11.4 µM]	-32%[12.7 µM]
N#C/C(=C\c1cccc([N+](=O)[O-])c1)c1nnc2n1CCCCC2	42%	-1%	-1%	-1%	10%[59 µM]
Cc1ccc(NC(=O)CSc2nc(NS(=O)(=O)c3ccccc3)cc(=O)[nH]2)cc1	-18%	?	3%	50µM*	?
COc1ccc(CCNC(=O)c2cc(-c3ccc(C)c(C)c3)nc3ccccc23)cc1OC	73%	34%	-5%	-27%	?
COc1cc(C2C(C#N)=C(N)Oc3c2oc(CO)cc3=O)cc(OC)c1OC (configuration not stated)	-13%	1%	38%	7.1µM*	?
CC1CCc2c(sc(NC(=O)c3cc(-c4ccc(F)cc4)on3)c2C(N)=O)C1 (configuration not stated)	13%	2%	2%	-7%	-4%[59 µM]
CN(Cc1ccccc1)S(=O)(=O)c1ccc(NC(=S)NC(=O)C2CCCCC2)cc1	29%	-27%	1%	-10%	-5%[59 µM]
CC(C)C(=O)N1CCC1(C)C(=O)NCc1ccc(C(C)(C)C)cc1 (configuration not stated)	nt	nt	-2%	nt	nt
O=C1c2ccccc2NC(c2ccccc2O)N1O (configuration not stated)	25%	-38%	25%	-16%	23%
O=C(/C=C/c1cccnc1)c1cccc(O)c1	67%	-24%	4%	?	35µM*
O=C(O)C/C(=C\c1cc2c(cc1Br)OCO2)c1nc2ccccc2s1	-13%	-12%	1%	-8%	10µM*
Cc1[nH][nH]c(=O)c1C(c1cc2c(cc1Br)OCO2)c1c(C)[nH][nH]c1=O	27%	-4%	-26%	-2%[11.4 µM]	50µM*
CCOC(=O)c1ccc(NC(=O)NNS(=O)(=O)c2cc(OC)ccc2OC)cc1	46%	-24%	1%	-6%	71µM*
COc1ccccc1N1CCN(C(=O)c2ccc3c(c2)NC(=O)C(CSCc2ccccc2C)N3)CC1 (configuration not stated)	nt	50µM*	nt	nt	?
COc1ccc(C(=O)c2ccccc2)c(O)c1	68%	123%	-3%	11%	5%[12.7 µM]
O=C(NNc1ccccc1)/C(=C\c1cccnc1)NC(=O)c1ccccc1	58%	-13%	20%	-9%	4µM*
CCCCC1(CO)C(=O)N(c2ccccc2)N(c2ccccc2)C1=O	11%	-8%	10%	-23%	nt
CCOc1cccc(C(=O)N(Cc2ccc(C)o2)C2CCS(=O)(=O)C2)c1 (configuration not stated)	7%	-21%	-3%	-30%	-17%[59 µM]
CC1=NN(c2ccccc2)C(=O)C1N=Nc1ccccc1 (configuration not stated)	?	3.2µM*	10%	?	0.89µM*
CCCn1c2ccccc2c2cnn(CC(=O)N(Cc3ccccc3)C(C)C)c(=O)c21	23%	-13%	2%	-15%	-9%[59 µM]
Cc1ccc(S(=O)(=O)c2nnn3c2nc(N2CCC(C(N)=O)CC2)c2cc(Cl)ccc23)cc1C	23%	-3%	1%	-7%	-29%[59 µM]
COc1ccc(S(=O)(=O)N(C)CC(=O)O)c2ccccc12	38%	-5%	-5%	-4%	-3%[12.7 µM]
O=C(c1cc(-c2ccc(O)cc2)on1)N1CCN(c2ccccc2)CC1	-22%	?	14%	56µM*	-4%[59 µM]
CCN1CCN(c2cc(C)c3cc(NC(=S)NCCCOC)ccc3n2)CC1	15%	-15%	29%	-13%	?
SMILES	HP1b chromo inh	BAZ2B block	GLS inh	JMJD2A Tudor	G9a block
O=C(c1cc(C2CC2)nn1-c1ccccc1)N1CCN(c2ccccc2O)CC1	8%	nt	?	-34%	nt
O=c1c(CN2CCN(c3ccccn3)CC2)coc2ccccc12	?	79µM*	18%	22µM*	?
COc1ccc(-c2n(Cc3ccccc3)c3ccccc3[n+]2Cc2ccccc2)cc1	18%	?	-2%	-29%	nt
C=CCNc1sc(C(=O)c2ccccc2)c(N)c1-c1nc2ccccc2s1	25µM*	?	3%	?	22µM*
Cc1cccc(N=C2NC(=O)/C(=C/C=C/c3ccco3)S2)c1C	45µM*	22µM*	-4%	40µM*	18µM*
O=C(Nc1ccc2c(c1)C(=O)c1ccccc1-2)c1ccccc1	16%	nt	-7%	-10%	nt
NS(=O)(=O)c1ccc(N2C(=O)CCCC2=O)cc1	nt	nt	-1%	nt	nt
Cc1c([C@H]2[C@@H](CC#N)C2(C)C)c2ccccc2n1C	?	22µM*	16%	?	5%[12.7 µM]
Cc1ccc(Cl)cc1N1CCN(C(=O)CSc2nnc3n2C(C)(C)Cc2ccccc2-3)CC1	41%	3%	-10%	89µM*	8.9µM*
O=C(Nc1nccs1)c1cc(-c2ccco2)nc2ccccc12	-6%	50µM*	-23%	-32%	?
CC(=O)Nc1ccc(S(=O)(=O)Nc2ccccc2C(=O)N2CCCCC2)cc1	20%	-6%	-13%	6%	6%[12.7 µM]
COc1ccc(-c2csc(N(CCCN(C)C)C(=O)c3ccc(OC)c(OC)c3)n2)cc1	nt	nt	-5%	nt	nt
COc1cccc(C(C2=C(O)CC(C)(C)CC2=O)C2C(=O)CC(C)(C)CC2=O)c1 (configuration not stated)	43%	1%	44%	-15%	45µM*
COc1ccc(CCNC(=O)Nc2nc(C(N)COCc3ccccc3)cs2)cc1OC (configuration not stated)	nt	nt	21%	nt	nt
CCOc1cc2[nH]c(=S)n(CC3CCCN3CC)c(=O)c2cc1OCC (configuration not stated)	10%	-10%	11%	?	?
O=C(Cc1ccccc1)Nc1sc2c(c1C(=O)Nc1cccc(Cl)c1)CCCC2	nt	nt	nt	-10%	nt
O=c1c(-c2ccccc2)nc2cnc(N3CCOCC3)nc2n1Cc1cccs1	nt	nt	nt	nt	3%[0.501 µM]
CCc1ccc2ncc(C(=O)c3ccc(C)c(C)c3)c(N3CCC(C(N)=O)CC3)c2c1	10%	-27%	3%	?	-31%[59 µM]
O=C(Nc1ccccn1)c1cccs1	?	15%	?	?	-3%[59 µM]
CCCN(CCC)CCCNC(=O)C1CCN(c2nc3ccc(CC)cc3s2)CC1	-2%	-5%	7%	-20%	-27%[59 µM]
CCOC(=O)c1n[nH]n(-c2cc(Cl)cc(Cl)c2)c1=O	43%	12%	2%	7%	3%
Cc1cccc(NC(=O)CNC(=O)CN2C(=O)NC3(CCc4ccccc43)C2=O)c1C (configuration not stated)	19%	4%	4%	-6%	45µM*

Assay outcomes: PubChem, National Center for Advancing Translational Sciences (NCATS)
